Measurements published in PubChem BioAssay AID1835 (Johns Hopkins Ion Channel Center, 2009).
Hit rate of the full screen: of about 2,400 compounds, about 750 (31%) were called active. This is one part of the list. Unmarked numbers belong to inactive results.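 How the source made its calls: active means median signal gain over dofetilide-blocked control wells reaching their mean plus 3 SD, so readout 1 at least 0; inactive means the rest.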

These molecules were tested against Voltage-gated inwardly rectifying potassium channel KCNH2 (Homo sapiens) (UniProt Q12809) (assay: modulators restoring hERG flux under dofetilide – cell-based, thallium flux, duplicate retest, dofetilide IC70, confirmation (AID 1835)). Conditions: hERG cell line, FluxOR thallium flux, dofetilide-blocked; at 10 µM; hits give high values.
Voltage-gated inwardly rectifying potassium channel KCNH2 (Homo sapiens), sequence (Q12809 whole entry, looked up): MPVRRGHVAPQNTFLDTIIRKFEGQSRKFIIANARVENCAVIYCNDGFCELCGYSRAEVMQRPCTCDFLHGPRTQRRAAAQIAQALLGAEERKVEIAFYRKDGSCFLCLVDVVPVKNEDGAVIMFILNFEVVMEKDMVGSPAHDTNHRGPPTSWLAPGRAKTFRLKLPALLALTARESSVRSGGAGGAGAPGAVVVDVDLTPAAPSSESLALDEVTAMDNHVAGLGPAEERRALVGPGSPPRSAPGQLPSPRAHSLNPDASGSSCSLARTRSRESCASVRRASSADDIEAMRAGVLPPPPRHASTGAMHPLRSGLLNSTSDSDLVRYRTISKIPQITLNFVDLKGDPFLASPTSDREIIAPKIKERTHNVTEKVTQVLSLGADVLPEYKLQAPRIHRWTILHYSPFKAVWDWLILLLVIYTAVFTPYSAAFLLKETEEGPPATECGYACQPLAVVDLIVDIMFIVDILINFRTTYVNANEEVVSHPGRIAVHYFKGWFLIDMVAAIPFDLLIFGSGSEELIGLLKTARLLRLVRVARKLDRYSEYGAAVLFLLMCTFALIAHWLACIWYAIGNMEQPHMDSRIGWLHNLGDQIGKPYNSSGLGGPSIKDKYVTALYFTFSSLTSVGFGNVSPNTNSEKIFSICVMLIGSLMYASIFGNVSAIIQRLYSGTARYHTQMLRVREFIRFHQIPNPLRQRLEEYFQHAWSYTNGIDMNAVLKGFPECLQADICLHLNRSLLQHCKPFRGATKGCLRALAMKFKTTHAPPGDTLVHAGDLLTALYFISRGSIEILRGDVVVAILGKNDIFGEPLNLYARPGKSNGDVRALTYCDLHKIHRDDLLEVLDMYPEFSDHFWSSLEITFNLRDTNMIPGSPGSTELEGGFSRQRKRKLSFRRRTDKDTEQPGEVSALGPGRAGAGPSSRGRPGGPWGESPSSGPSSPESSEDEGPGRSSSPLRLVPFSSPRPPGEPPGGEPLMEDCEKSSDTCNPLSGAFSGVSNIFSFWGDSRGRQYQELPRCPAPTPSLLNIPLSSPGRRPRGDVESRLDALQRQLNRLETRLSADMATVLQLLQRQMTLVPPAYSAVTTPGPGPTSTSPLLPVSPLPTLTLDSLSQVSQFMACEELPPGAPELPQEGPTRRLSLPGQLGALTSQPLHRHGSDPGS

Compound	activity increase over dofetilide control, less the hit threshold
O=C(NC(=S)NCc1ccccc1)c1ccc(Br)o1	91% (active)
Clc1ccc(Nc2ccc(Cl)nn2)cc1	-6%
O=C(Nc1ccc(NC(=O)C2CC2)nc1)c1cccs1	-21%
Cc1ccc(/C=N/NC(=O)c2cc(-c3ccncc3)nc3ccccc23)o1	-22%
CC(C)(C)C1(O)CC(C(F)(F)F)=NN1C(=O)Cc1ccc([N+](=O)[O-])cc1 (stereo unspecified)	-19%
Cc1ccc2nc(-c3ccncc3)cc(C(=O)Nc3ccc4c(c3)OCCO4)c2c1	-15%
CCOc1ccc2nc(/N=C/c3c(C)[nH]n(-c4ccccc4)c3=O)sc2c1	100% (active)
Brc1ccc(-c2noc(CCc3ccccc3)n2)cc1	-20%
O=c1ccn(Cc2ccc(F)cc2)c2ccnc(C(F)(F)F)c12	-15%
Cc1c(OC(C)C(=O)NCCN2CCOCC2)ccc2c3c(c(=O)oc12)CCC3 (stereo unspecified)	3% (active)
COC(=O)c1sc(NC(=S)NC(=O)c2ccc(C)cc2)nc1C	-3%
COc1cc(NC(=O)c2cc(-c3cccnc3)nc3ccc(C)cc23)c(OC)cc1Cl	-17%
COc1ccc2[nH]c3c(=O)n(CCN4CCOCC4)cnc3c2c1	-14%
CCCCOc1ccc(CC(=O)NCC(=O)O)cc1	-17%
CC1CCN(C(=O)CSc2nnc(CNC(=O)c3ccco3)o2)CC1	-15%
Cc1ccc(C)c(NC(=O)C2C3CCCC2C3c2ccccc2)c1 (stereo unspecified)	-16%
O=[N+]([O-])c1cc(F)c2cccnc2c1O	-6%
Cc1ccc(/C=N/NC(=O)c2cc3ccccc3cc2O)o1	37% (active)
O=C(CCCc1c[nH]c2ccccc12)Nc1ccc(S(=O)(=O)Nc2ncccn2)cc1	-19%
O=C1NC(=S)/C(=C\c2ccc(-c3ccccc3Cl)o2)S1	-23%
Cc1cccc(NC(=S)NC(=O)c2ccc(Br)o2)c1	33% (active)
CCOc1ccccc1NC(=O)C(=O)CC(=O)c1ccc(OC)cc1	16% (active)
O=C(NC(=S)NNC(=O)[C@H]1C[C@@H]1c1ccccc1)c1cccc(F)c1	-14%
O=C(CN1C(=O)c2cccc3cccc1c23)Nc1cccnc1	-17%
CC(C)(C)c1ccc(/C=C/C(=O)N2CCCCC2)cc1	5% (active)
Cc1ccc(C(=O)Sc2cccccc2=O)cc1	8% (active)

Compound	activity increase over dofetilide control, less the hit threshold
CC(=O)c1ccc(S(=O)(=O)NCc2ccc(C(=O)N(C)CC(=O)Nc3cccc(F)c3)cc2)cc1	2% (active)
Clc1cccc(OCCCN2CCCC2)c1Cl	2% (active)
Cc1cc(C)n(-c2nc(NCCCN(C)C)c3c4c(sc3n2)CCCC4)n1	-10%
CC(C)(C)OC(=O)NCCCC(CCCNC(=O)OC(C)(C)C)C(=O)O	-22%
O=C(Nc1cc(Cl)ccc1O)C1CC(c2ccccc2Cl)=NO1 (stereo unspecified)	-1%
CCCSc1cc(NCCOC(C)=O)c([N+](=O)[O-])c2nonc12	-13%
O=C(CSc1cn(CC(=O)N2CCCC2)c2ccccc12)NCC1CCCO1 (stereo unspecified)	-28%
CCCCCCC1CCC(C(=O)N2CCOCC2)CC1 (stereo unspecified)	-5%
Cc1ccc(C(=O)N2CCN(c3ccccc3)CC2)cc1S(=O)(=O)N1CCCC1	19% (active)
COc1ccc(C(=O)NC(=S)N2CCC(C)CC2)cc1	-11%
O=C(Nc1cccn(Cc2c(Cl)cccc2Cl)c1=O)c1ccccc1Cl	-21%
CNC(=O)CSc1nnc(-c2ccco2)n1-c1ccc(C)cc1	-10%
COc1cc2c(cc1OC)C(c1ccc([N+](=O)[O-])cc1)N(C(C)=O)CC2 (stereo unspecified)	-36%
Cc1ccc(C(=O)CC(=O)c2ccc(C)cc2O)cc1	-1%
COc1ccc(N2C(=O)/C(=C/c3cccs3)NC2=S)cc1	-21%
O=c1c2cc(Br)ccc2nc(-c2cccc(C(F)(F)F)c2)n1O	115% (active)
CCOC(=O)C(=CNc1cc(C)ccn1)C(=O)OCC	10% (active)
Cc1ccc(N=Nc2ccc(O)c3ncccc23)cc1	40% (active)
Cc1ccc(-c2csc3nc[nH]c(=S)c23)cc1	45% (active)
O=c1c2cc(Br)ccc2nc(-c2ccccc2)n1O	45% (active)
Oc1ccc(N2CCN(C(c3cccnc3)c3nnnn3Cc3ccccc3)CC2)cc1 (stereo unspecified)	0%
CN(C)c1ccc(NC(=O)CCCc2ccccc2)cc1	-19%
S=c1[nH]cnc2scc(-c3ccc(Cl)cc3)c12	22% (active)
O=C(COc1ccc(C(=O)c2ccccc2)cc1)Nc1cccnc1	4% (active)
CCCOc1ccc(-c2c(=O)n(O)c3ccccc3[n+]2[O-])cc1	51% (active)
Cc1ccc(NC(=O)c2cc(-c3ccc4c(c3)OCO4)on2)cc1	-6%

Compound	activity increase over dofetilide control, less the hit threshold
O=C(N/N=C1/C(=O)c2cccc3cccc1c23)c1ccc(Cl)cc1	52% (active)
Cn1c(CNC(=O)c2ccccc2F)nnc1SCc1nc2ccccc2c(=O)[nH]1	-9%
Cc1nc2ccc(C(=O)O)cc2[nH]1	-12%
N#CCCN(Cc1ccccc1)C(=S)NC(=O)c1ccccc1	-3%
COc1ccc(-c2nc(=S)c3ccc4ccccc4c3[nH]2)cc1	76% (active)
Oc1c(N=Nc2ccccn2)ccc2ccccc12	-5%
COc1ccc(NC(=S)NC(NC(=O)c2cccc3ccccc23)C(Cl)(Cl)Cl)c([N+](=O)[O-])c1 (stereo unspecified)	-23%
CCN(Cc1ccc(OC)c(F)c1)C(=O)C1CCCO1 (stereo unspecified)	-3%
CC(C)C(=O)Nc1cccc(C(=O)Nc2ccccc2C(=O)O)c1	-7%
CCOC(=O)C1=NN(C(=O)c2ccc(OC)cc2)C(O)(c2ccc(Cl)cc2)C1 (stereo unspecified)	81% (active)
CCCn1c(SCC(=O)N2CCN(C(C)=O)CC2)nc2sc3c(c2c1=O)CCC3	20% (active)
O=C(O)CSc1nc2ccccc2nc1Cc1ccccc1F	5% (active)
O=C(OCCNc1ccc(C(F)(F)F)cc1[N+](=O)[O-])c1cc2ccccc2oc1=O	-10%
COc1ccc(C)cc1NC(=O)Nc1ccc(C(=O)N2CCCC2)cc1	-5%
Cc1ccc(C(=O)NC(=S)Nc2ccccc2C(F)(F)F)cc1	-6%
CCCCCCn1c(-c2cccs2)n[nH]c1=S	-8%
Cc1cc(NC(C)C)n2c(nc3ccccc32)c1C#N	-18%
C/C(=N\NC(=S)Nc1c(C)cccc1C)c1cc2ccccc2o1	-5%
COC(=O)c1cc(S(=O)(=O)NCC2CCN(Cc3cc(C)ccc3C)CC2)c[nH]1	-12%
CCCCCOc1ccc(C2C(C(C)=O)=C(C)Nc3ncnn32)cc1OC (stereo unspecified)	-11%
COc1ccccc1/C=C1\SC(=S)N(NS(=O)(=O)c2ccc(C)cc2)C1=O	-20%
CCc1ccc2[nH]c(O)c(N=Nc3nc(-c4ccccc4)cs3)c2c1	-8%
CCn1c(SC(C)C(=O)O)nc2sc3c(c2c1=O)CCC3 (stereo unspecified)	7% (active)
CCC(C)n1c(=S)[nH]c2ccccc2c1=O (stereo unspecified)	14% (active)
CC(C)C(=O)N(c1ccc(F)cc1)C1C=CS(=O)(=O)C1 (stereo unspecified)	-20%
Nc1nc2c(s1)CCc1c-2cnn1-c1ccccc1	-46%

Compound	activity increase over dofetilide control, less the hit threshold
COc1ccc(-c2cc(C(=O)N3CCCC3)no2)cc1OC	0%
CCOC(=O)C1=C(c2ccccc2)NC(=O)NC1c1ccc(OC)c(OC)c1 (stereo unspecified)	-6%
CCc1nnc(NC(=O)CCC(=O)N2CCN(C3CCCCC3)CC2)s1	-22%
COc1cc(OC)cc(C(=O)OCC(=O)N(C)c2ccccc2)c1	-9%
CCCCOc1ccc(-c2c(C#N)c(N)[nH]c(=S)c2C#N)cc1	38% (active)
Cc1cccc(NC(=S)NC(=O)c2ccco2)c1C	52% (active)
CC12CCC3(CO)COC(c4ccccc4O1)C2C3 (stereo unspecified)	-5%
Cc1cc(C)c2nc(NC(=O)C3CCCO3)sc2c1 (stereo unspecified)	-8%
CCOC(=O)c1sc(NC(=S)NC(=O)c2ccc(OC)cc2)nc1C	-2%
O=C(Cn1cnc2ccccc21)c1ccccc1	-5%
CN(C1=C(NC(=O)c2ccccc2)C(=O)c2ccccc2C1=O)C1CCS(=O)(=O)C1 (stereo unspecified)	-4%
C=CCNC(=O)c1onc(CSc2ccc(OC)cc2)c1C(=O)O	-11%
COc1ccc2ncc(OC(C)=O)cc2c1	-14%
COC(=O)c1sccc1NS(=O)(=O)c1ccc(F)cc1F	2% (active)
CC(=O)Oc1c(-c2ccco2)oc2ccccc2c1=O	-1%
CC(C)(C)c1csc(NNC(=O)c2ccc(Cl)cc2)n1	-3%
Cc1cc(-c2cccnc2)c(C#N)c(SCc2cccc(F)c2)n1	-15%
CCCCc1cc(=O)oc2c(C)c(OCC(=O)NCc3ccccn3)ccc12	-9%
Cc1cccc(OCC(=O)NC2CCCc3ccccc32)c1C (stereo unspecified)	-11%
CCOC(=O)C1=C(C)NC(=O)NC1c1cccc(OC)c1OCc1ccccc1Cl (stereo unspecified)	-11%
Nc1nnc(SCC(=O)OCc2ccc(F)cc2)s1	-27%
COc1cccc(NC(=O)c2cncs2)c1	-13%
Cc1noc(C)c1COc1cccc(C(=O)NCc2cccc(Cl)c2)c1	-18%
